# The supplement of paper PMC12067093, “Discovery and optimisation of a covalent ligand for TRIM25 and its application to targeted protein ubiquitination” (Chemical Science, 2025)
# Targets with the largest changes are over-represented here; the source holds about 21,000 in all.
# Biological target: HPRT1_P00492_66_EMGGHHIVALCVLK (UniProt P00492)
# Assay: probe-labelled cysteine peptide fold change vs DMSO (competition) (log2 fold change); higher = less target engagement (more negative = stronger competition)
# Conditions: THP-1, incubation time: 4 h
# 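Also: competitive chemoproteomic profiling in live THP-1 cells with an iodoacetamide desthiobiotin (IA-DTB) probe, comparing probe-labelled peptide intensities in compound-treated cells against DMSO-treated controls.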
# Sequence of UniProt P00492 (P00492 whole entry, looked up): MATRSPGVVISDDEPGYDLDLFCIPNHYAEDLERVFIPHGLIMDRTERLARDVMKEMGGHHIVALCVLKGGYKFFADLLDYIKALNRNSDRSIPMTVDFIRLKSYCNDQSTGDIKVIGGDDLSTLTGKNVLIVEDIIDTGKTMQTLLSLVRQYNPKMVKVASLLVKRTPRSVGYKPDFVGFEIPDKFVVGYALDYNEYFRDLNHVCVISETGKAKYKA
smiles,measurement,setting,value
CC1Cc2ccccc2N1C(=O)C1CCCN(C(=O)CCl)C1 (mixture of isomers) [TRIM25 ligand 11 (diastereomer mixture)],probe-labelled cysteine peptide fold change,10 µM,-0.135
same,probe-labelled cysteine peptide fold change,50 µM,0.123
